Reference: PubChem BioAssay AID1672 (Johns Hopkins Ion Channel Center, 2009)
About 2,600 (0.84%) of roughly 310,000 compounds were called active. The entries come from a sample that favours actives as a whole. A number with no mark means an inactive call.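 Rule for the calls: active = fluorescence ratio B-score at or below minus 3 SD of library scores, with starting-brightness B-score within 2 SD (cut at about -4.2 in these data); inactive = the rest.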

molecular target: Inward rectifier potassium channel 2 (Mus musculus) (UniProt P35561); assay: blocks the mouse Kir2.1 inward-rectifier potassium channel (AID 1672); conditions: HEK293-Kir2.1, FluxOR thallium flux fluorescence; at 10 µM; hits give low values;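 note: channel flux triggered by added potassium and thallium sulfate stimulus; B-score of peak minus minimum fluorescence over baseline after thallium stimulus; more negative B-score means stronger Kir2.1 block with less thallium influx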
Sequence (P35561 whole entry, looked up): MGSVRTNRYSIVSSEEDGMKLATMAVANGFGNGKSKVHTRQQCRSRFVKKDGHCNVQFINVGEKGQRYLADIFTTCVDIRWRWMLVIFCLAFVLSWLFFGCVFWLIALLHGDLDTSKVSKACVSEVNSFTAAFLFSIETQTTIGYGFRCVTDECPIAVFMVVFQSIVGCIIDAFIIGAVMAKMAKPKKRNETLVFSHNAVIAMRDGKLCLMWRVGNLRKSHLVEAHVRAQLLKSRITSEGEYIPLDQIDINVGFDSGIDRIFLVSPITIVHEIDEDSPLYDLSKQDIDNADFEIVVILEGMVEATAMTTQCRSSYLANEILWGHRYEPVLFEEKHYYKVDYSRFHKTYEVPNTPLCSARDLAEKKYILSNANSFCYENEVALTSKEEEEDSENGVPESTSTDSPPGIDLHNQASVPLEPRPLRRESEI

Row | SMILES | B-score
1 | COc1ccc(NC(=S)NCCN2CCC(C)CC2)cc1 | -1.95
2 | Cc1ccc(SCCN2C(=O)NC(C)(C)C2=O)cc1 | 0.51
3 | Cc1ccc2nc(C)c3c(c2c1)N(c1ccccc1)CC3 | -13.2 (active)
4 | CCN(CC(=O)Nc1cc(Cl)ccc1C)C(=O)Cn1c(=O)cnc2ccccc21 | -0.02
5 | O=C(NC1C2CC3CC(C2)CC1C3)c1ccc(N2CCNCC2)c([N+](=O)[O-])c1 (stereo unspecified) | 0.7
6 | COc1ccc(S(=O)(=O)NCC(c2ccc(C)cc2)N2CCN(C)CC2)cc1OC (stereo unspecified) | 1.23
7 | COc1ccc(N2CC(NS(=O)(=O)c3ccc4ccccc4c3)CC2=O)cc1 (stereo unspecified) | 0.13
8 | CC12CCC(=O)N1C(C(=O)NCCN1C(=O)S/C(=C\c3ccccc3F)C1=O)CS2 (stereo unspecified) | 1.85
9 | O=C(Nc1ccccc1)N1CCN(Cc2ccccc2)CC1 | 0.76
10 | CCCCCN(C(=O)CCC(=O)OCCOc1ccc(OC)cc1)c1c(N)n(CCCC)c(=O)[nH]c1=O | 0.11
11 | CC(C)CN(C(=O)Cn1c(=O)cnc2ccccc21)C1CCS(=O)(=O)C1 (stereo unspecified) | -2.2
12 | CCOc1ccc(S(=O)(=O)NCCC(=O)N2CCCCCCC2)cc1 | -0.07
13 | CC(C)CN(C(=O)COC(=O)c1ccc2ccccc2c1)c1c(N)n(Cc2ccccc2)c(=O)[nH]c1=O | 1.03
14 | O=C(COc1coc(CN2CCN(c3ccccc3)CC2)cc1=O)Nc1ccccc1F | -0.62
15 | COc1cccc(CN(C)C(=O)CC23CC4CC(CC(C4)C2)C3)c1OC | 0.01
16 | CCCCN1C(N)=NC[C@@H]1Cc1ccccc1 | 1.05
17 | COc1cccc(CC2(CO)CCCN(CC3=Cc4cc(OC)ccc4OC3)C2)c1 (stereo unspecified) | 0.68
18 | CCOc1ccc(S(=O)(=O)N2CCN=C2Cc2ccccc2)cc1C | -3.8
19 | N=C(N)SCc1cccc2ccccc12 | -3.09
20 | COc1cccc(CN(C)CC(=O)Nc2sc3c(c2C#N)CCC3)c1 | 1.34
21 | Cc1ccc(-c2csc(NC(=O)C3=COCCO3)n2)cc1C | 0.03

Row | SMILES | B-score
22 | CSc1c(SCc2ccccc2)cnn(Cc2ccccc2)c1=O | -5.77 (active)
23 | CCN(CC)c1ccc(NC(=O)c2ccc(=O)[nH]c2)cc1S(=O)(=O)Nc1ccc(OC)cc1 | 0.31
24 | COc1ccc2c(c1)C(C)=CC(C)(C)N2C(=O)Nc1ccccc1 | -0.17
25 | C=CCSc1nnc2c(n1)-c1cccc3cccc-2c13 | 1.16
26 | CCN1C(=O)[C@@H]2[C@@H](c3ccc(-c4cccc(Cl)c4)cc3)N3CCC[C@@]3(C(=O)OC)[C@@H]2C1=O | 0
27 | CCn1c2ccccc2c2cc(NC(=O)CNC)ccc21 | -5.93 (active)
28 | CCCCCCCCn1c2c(c(=N)c3c1CCC3)CCCC2 | -14.8 (active)
29 | Cc1cc2oc3ccc(NCCC4CCCN4C)cc3c(=O)c2cc1C (stereo unspecified) | -7.66 (active)
30 | O=C(NCC(c1ccco1)N1CCc2ccccc21)c1cccc(F)c1 (stereo unspecified) | -0.73
31 | Cc1ccc2nc(SCC(=O)Nc3cccc4ccccc34)nc(=O)n2c1 | -0.81
32 | CC(OC(=O)C1CC(=O)N(Cc2ccccc2)C1)C(=O)Nc1ccccc1[N+](=O)[O-] (stereo unspecified) | -1.36
33 | CC12CN(Cc3ccccc3)CC(C)(CN(Cc3ccccc3)C1)C2=NO | -8.19 (active)
34 | OC(CNCCc1ccc(Cl)cc1Cl)COc1ccccc1 (stereo unspecified) | -5.54 (active)
35 | COc1ccc2c(c1)C(=O)Nc1cc(Cl)ccc1N2 | 0.62
36 | CC1(C)Oc2ccc3ccc(=O)oc3c2/C(=C/NCCO)C1=O | -0.79
37 | COc1ccc(NC(=O)CCC(=O)N2CCN(S(=O)(=O)c3ccc(C)cc3)CC2)c(OC)c1 | -0.19
38 | COc1ccccc1NS(=O)(=O)c1ccc(C)c(C(=O)NCC(c2ccco2)N(C)C)c1 (stereo unspecified) | -0.98
39 | Fc1ccccc1Cn1cnc(NC(=S)NCCc2ccccc2)n1 | 1.75
40 | C[C@H](NC(=O)OC(C)(C)C)c1nnc(SCC(N)=O)o1 | -0.34
41 | CCOc1cc(N2CCOCC2)c(OCC)cc1NC(=O)COc1cccc(Cl)c1 | -0.59
42 | CCCc1cc(=O)[nH]c(SCC(=O)c2cc(C)n(CCC)c2C)n1 | -6.83 (active)

Row | SMILES | B-score
43 | COc1ccccc1OCCNCC(O)COc1cccc2[nH]c3ccccc3c12 (stereo unspecified) | -4.77 (active)
44 | CCn1c(SCC(=O)c2ccc3ccccc3c2)nnc1-c1cccs1 | -2.71
45 | Cc1ccc(S(=O)(=O)N2CCC(C(=O)NCCC3=CCCCC3)CC2)cc1C | 0.61
46 | C=C(C)Cn1c(C)cc(C)c(S(=O)(=O)c2ccccc2C)c1=O | -4.55 (active)
47 | Cc1onc(-c2ccccc2Cl)c1C(=O)OCc1nnc(-c2ccccc2)o1 | 0.59
48 | CCC(C)N(C(=O)COC(=O)c1nc(Cl)ccc1Cl)C1CCS(=O)(=O)C1 (stereo unspecified) | -0.16
49 | O=C(CN1CCOCC1)Nc1cccc([N+](=O)[O-])c1 | -1.26
50 | CCOC(=O)c1c(C)oc2cc(Sc3ccccc3)c(O)c(O)c12 | 1.87
51 | Cc1cc2oc(=O)cc(CN3CCN(Cc4ccccc4)CC3)c2cc1C | -2.25
52 | Cc1ccc2[nH]c3c(c2c1)CN(C(=O)CN1CCN(c2ccccc2)CC1)CC3 | 0.62
53 | O=C(NCc1ccncc1)c1ccc(NS(=O)(=O)c2cccc([N+](=O)[O-])c2)cc1 | 0.45
54 | CCOc1ccc(C(c2c(C)[nH][nH]c2=O)c2c(C)[nH][nH]c2=O)cc1OCC | -0.06
55 | c1ccc(-c2ccc(OCCN3CCOCC3)cc2)cc1 | -0.1
56 | CCOc1ccccc1NS(=O)(=O)c1cc2c3c(c1)C(C)C(=O)N3CCC2 (stereo unspecified) | -0.71
57 | CCCC(O)(c1ccc(OC)cc1)C(CN(C)C)c1ccccc1 (stereo unspecified) | -2.85
58 | Cn1c(SCC(=O)c2ccccc2)ncc(C(=O)Nc2ccc(F)cc2)c1=O | 1.98
59 | C[C@@H](NC(=O)OC(C)(C)C)c1nnc(S(=O)(=O)Cc2ccccc2)o1 | -6.48 (active)
60 | Cc1c(Cl)cccc1NC(=S)NCc1ccc2c(c1)OCO2 | -1.74
61 | COc1ccc(CNC(=O)C2CCCC2)cc1 | 1.06
